Potency and affinity values are given separately. The source made the active and inactive calls.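 The calls were made as follows: active = viability loss whose fitted half-maximal concentration is at most twice the top valid tested dose; inconclusive = flat curve with 30 to 70% loss, or poor fit; inactive = the rest.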
assay: viability loss in HepG2 liver cells – cell-based, ATP luminescence, cherry-pick, set 6, cytotoxicity control, dose response (AID 1053125); details: ATP luminescence (CellTiter-Glo), 72 h; series mostly up to 26 µM;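 also: negative values mean loss of viability signal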

Compound	outcome
O=c1[nH]c(Nc2ccccc2Cl)cc2ccccc12	inactive
CC(=O)c1sc(N/N=C\c2ccc(N(C)C)cc2)nc1C	inactive
CCc1ccccc1S(=O)(=O)Cc1ccc(C(=O)N2CCN(c3ccccc3OC)CC2)o1	inactive
CC(C)C(=O)Nc1sc2c(c1C(N)=O)CCN(Cc1ccccc1)C2	inactive
O=C(O)[C@@H]1CCCN1S(=O)(=O)c1cccc(S(=O)(=O)N2CCC[C@H]2C(=O)O)c1	inactive
Cc1oc(/N=C/c2ccc(O)cc2O)c(C#N)c1C	inactive
Cc1cccn2c(=O)c3cc(C(=O)NCCN4CCOCC4)c(=N)n(Cc4ccc(F)cc4)c3nc12	inactive
N#C/C(=C\c1ccc(N2CCOCC2)o1)C(=O)NCCc1ccccc1	inactive
CCOC(=O)c1cc2c(=O)n3ccccc3nc2n(CCCOC)c1=NC(=O)c1ccncc1	inactive
N#C/C(=C\c1ccco1)C(=O)Nc1cccc2ncccc12	inactive
Cn1c(=N)c(S(=O)(=O)c2ccccc2)cc2c(=O)n3ccccc3nc21	inactive
Cc1nc(CCNC(=O)Cc2ccc(Cl)cc2)cs1	inactive
CCC(C)n1c(=N)c(C#N)cc2c(=O)n3cccc(C)c3nc21 (stereo not given)	inactive
CCN(CC)CCCNc1nc(C)cc(COC)c1C#N	inactive
CCC(=O)NCCCNc1nc2c(C)cccc2cc1C#N	inactive
CC1CCCCC1NC(=O)CN1C(=O)c2cccc(N)c2C1=O (stereo not given)	inactive
COc1ccc(S(=O)(=O)Cc2ccc(C(=O)N3CCN(Cc4ccccc4)CC3)o2)cc1	inactive
Cc1noc(C)c1S(=O)(=O)N(CC(=O)N1CCCCCC1)c1ccc(C(C)C)cc1	inactive

Compound	outcome
CCCOc1ccccc1/C=C1\SC(N)=NC1=O	inactive
Cc1ccc(O)c(NC(=S)NC(=O)COc2ccc(Br)cc2)c1	inactive
O=C(Nc1ccc2c(c1)OCCO2)c1ccc(NC(=O)C2CCCO2)cc1 (stereo not given)	inactive
O=C(O)c1[nH]c2ccccc2c1C(c1cc(Br)ccc1O)c1c(C(=O)O)[nH]c2ccccc12	inactive
O=C(/C=C/c1ccccc1)C1=C(O)C(=O)N(CCO)C1c1ccc2c(c1)OCO2 (stereo not given)	inactive
O=C(O)c1cccc(Nc2nc(-c3cc4ccccc4oc3=O)cs2)c1	inactive
COc1ccc(C2CC(c3ccccc3)=NN2c2ccc(C(N)=O)cc2)cc1 (stereo not given)	inactive
NC(=O)c1c(NC(=O)Cc2ccccc2)sc2c1CCN(Cc1ccccc1)C2	inactive
CNC(=O)c1ccc(NC(=O)c2cccc(C(F)(F)F)c2)cc1	inactive
COc1ccc(CCN=C(N)NS(=O)(=O)c2ccc(F)cc2)cc1	inactive
N#Cc1c(NCCCO)nc(NCc2ccccc2)c2c1CCN(Cc1ccccc1)C2	inactive
Nc1ccc2nc(-c3ccccc3)cnc2c1	inactive
COc1ccc(C2C(C#N)=C(N)Oc3cc(O)ccc32)cc1Cl (stereo not given)	inactive
CCOc1ccc2nc(NCCNC(=O)CC)c(C#N)cc2c1	inactive
CN(C)C(=O)CSc1nc2ccc(C(=O)c3ccccc3)cc2[nH]1	inactive
COCCn1c(=N)c(S(=O)(=O)c2ccc(F)cc2)cc2c(=O)n3ccccc3nc21	inactive
COCCNC(=S)N/N=C/c1ccc(-c2ccc([N+](=O)[O-])cc2)o1	inactive

Reference: PubChem BioAssay AID1053125 (Broad Institute, 2014)
